# Screening results: PubChem, National Center for Advancing Translational Sciences (NCATS)
# RXFP1 antagonist: qHTS Assay for Antagonists of the Relaxin Receptor RXFP1; Relaxin receptor 1 (Homo sapiens), Q9HBX9; HEK293-RXFP1, relaxin-stimulated cAMP HTRF, 30 min; stronger effect = lower value; activity change, negative = inhibition, % at 57.5 µM; 350,000 compounds, 0.59% hits; AID 1259400, 2018;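 active = activity change of -60% or lower, but not beyond a set lower limit; inconclusive = change between -60% and -40%, or beyond the set limit; inactive = change above -40%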; note: % is set by controls: 0 for no effect and ±100 for the full control effect
# Target sequence (Q9HBX9 whole entry, looked up): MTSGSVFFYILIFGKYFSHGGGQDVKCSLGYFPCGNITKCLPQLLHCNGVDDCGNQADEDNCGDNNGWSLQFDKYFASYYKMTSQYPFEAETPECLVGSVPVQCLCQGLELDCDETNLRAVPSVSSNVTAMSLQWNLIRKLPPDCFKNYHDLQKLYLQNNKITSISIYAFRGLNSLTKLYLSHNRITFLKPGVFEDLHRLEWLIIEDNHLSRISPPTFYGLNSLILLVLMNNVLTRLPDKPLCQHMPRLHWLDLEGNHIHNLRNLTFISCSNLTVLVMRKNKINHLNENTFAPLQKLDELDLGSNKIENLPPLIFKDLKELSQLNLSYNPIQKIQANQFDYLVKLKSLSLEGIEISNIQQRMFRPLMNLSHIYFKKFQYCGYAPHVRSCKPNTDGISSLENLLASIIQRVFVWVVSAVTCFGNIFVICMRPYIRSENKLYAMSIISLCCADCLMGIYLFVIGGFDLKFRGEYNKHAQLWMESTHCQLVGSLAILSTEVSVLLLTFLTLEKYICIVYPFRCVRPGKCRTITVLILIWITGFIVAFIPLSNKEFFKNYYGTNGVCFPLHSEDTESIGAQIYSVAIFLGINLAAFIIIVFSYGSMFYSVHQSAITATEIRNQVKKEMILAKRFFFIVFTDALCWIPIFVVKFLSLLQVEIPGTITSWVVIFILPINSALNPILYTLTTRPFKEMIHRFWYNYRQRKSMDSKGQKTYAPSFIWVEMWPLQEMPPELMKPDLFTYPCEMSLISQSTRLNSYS
# gsp ag: qHTS for Agonist of gsp, the Etiologic Mutation Responsible for Fibrous Dysplasia/McCune-Albright Syndrome: qHTS | Potency, µM (titrated, usually from 76.9 µM), inactives show at the highest dose activation (cAMP increase), actives largely listed as activators | gsp mutant cells, cAMP HTRF, 30 min | 340,000 compounds, 0.13% hits; active = well fitted activation curve with a large enough effect; inconclusive = small, poorly fitted or top-dose-only effect, or another doubt; inactive = no such curve, though single readings can be large or run the other way; cell line not stated here;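 note: phosphodiesterase inhibitor Ro 20-1724 added with compounds to block cAMP breakdown; potency is the fitted concentration of half-maximal effect; nearly all actives have a fitted effect of over 60% in size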
#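 Cells in DMEM/10% FBS with G418 were pretreated with compounds in DMSO plus […] (300 uM stock) for 30 min at 37C. cAMP was measured by HTRF (cAMP-d2 plus anti-cAMP antibody-K) after 30 min at room temperature.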
# RXFP1 agonist: qHTS Assay for Agonists of the Relaxin Receptor RXFP1. HEK293T-RXFP1 cAMP TR-FRET, 30 min; response scale: percent of porcine relaxin response, buffer zero. Potency, µM (titrated, usually from 57.5 µM), without a hit: at the top dose activation, usual class: activators. AID 2676, 2010. 370,000 compounds, 0.3% hits; active = well fitted activation curve with a large enough effect; inconclusive = small, poorly fitted or top-dose-only effect; note: potency is the fitted concentration of half-maximal effect; % is set by controls: 0 for no effect and ±100 for the full control effect; nearly all actives have a fitted effect of over 60% in size
#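 HEK293 cells stably expressing RXFP1, treated 30 min at 37C with compounds plus PDE4 inhibitor Ro 20174; cAMP measured by HTRF TR-FRET. Normalized to buffer and 29 nM porcine relaxin; EC50 by Hill fit.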
# FBPA coupling cs: qHTS Assay for Inhibitors of Fructose-1,6-bisphosphate Aldolase from Giardia Lamblia: Coupling assay counterscreen. coupling enzyme system counterscreen, AmpLite Red fluorescence. 290,000 compounds, 0.67% hits. activity change, negative = inhibition, % at 58.2 µM, hits read low; in the data active = activity change below about -30%; note: % is set by controls: 0 for no effect and ±100 for the full control effect
#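 Fluorescence at 525 nm excitation and 598 nm emission measured inhibition of the coupled detection system without aldolase. Compounds (at 57.5 uM final) were preincubated 10 min at room temperature with coupling enzyme reagent before a 20 min substrate/AmpLite Red step.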
# Giardia killer: Small Molecules that selectively kill Giardia lamblia: qHTS; Giardia lamblia trophozoite viability; activity change, % at 7.66 µM, hits read low; 340,000 compounds, 0.15% hits; in the data active = activity change below about -80%; inconclusive = between about -30% and that limit;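 note: parasites exposed to compound for two days anaerobically before the ATP read; % is set by controls: 0 for no effect and ±100 for the full control effect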
#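 Compounds were tested on trophozoites seeded at 100 cells/well and held 48 hrs at 37 deg C anaerobically. An ATP-based luminescent kit measured the remaining live cells.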
# gsp antag: qHTS for Antagonists of gsp, the Etiologic Mutation Responsible for Fibrous Dysplasia/McCune-Albright Syndrome: qHTS; gsp-mutant cells, cAMP HTRF, 30 min; Potency, µM (titrated, usually from 76.9 µM), for inactives: top-dose activity change, negative = inhibition, usual class: inhibitors; 340,000 compounds, 0.4% hits; AID 624288, 2012; calls by dose curve; cell line not stated here;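 note: intracellular cAMP measured with PDE inhibitor Ro 20-1724 present during compound exposure; potency is the fitted concentration of half-maximal effect; % is set by controls: 0 for no effect and ±100 for the full control effect; nearly all actives have a fitted effect of over 65% in size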
#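 HTRF cAMP measurement after 30 min RT detection following 30 min, 37C compound treatment alongside […] (added as 300 uM solution) in G418-selected cells seeded at 2000/well and grown 16–24 h.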
# * hit, by the source's call; ? = inconclusive; nt = no result given; [ ] = dose if it differs, or a comment. A selection: hits, their analogues and other compounds. The true share with any hit is near 1.6%.
SMILES,RXFP1 antagonist,gsp ag,RXFP1 agonist,FBPA coupling cs,Giardia killer,gsp antag
C=C(C)COc1ccc(-c2[nH]ncc2-c2ccc(OC)cc2)c(O)c1,-63.9*,-24.8%,2.7%,-3.1,0.0,-13.2%
O=C(Nc1nc(-c2ccc3c(c2)OCCO3)cs1)C1CC(=O)N(c2ccc3c(c2)OCCO3)C1 (stereo not given),nt,nt,nt,nt,-3.0,nt
O=C(c1ccccc1)c1cc(Cl)ccc1N1C(=O)C=CC1=O,-63.4*,0.2%,-0.5%,-1.0,30.5,16.3%
O=C(c1cc(Cl)nc2ccccc12)N(Cc1nnc(-c2ccc(Cl)cc2)o1)C1CC1,-31.2,3.0%,1.2%,nt,-7.1,-13.9%
CCn1c([N+](=O)[O-])nc2c1c(=O)[nH]c(=O)n2C,7.3,-58.2%,1.8%,-38.1*,-0.8,8.4%
COc1cc(/C=C2/SC(=O)NC2=O)ccc1OCc1ccccc1,-1.8,-41.3%,-2.1%,5.1,-12.3,31.6µM*
CCCCC(C)/C=C(C)/C=C(\C)C(=O)NC1=CC(O)(/C=C/C=C/C=C/C(=O)NC2=C(O)CCC2=O)C2OC2C1=O (stereo not given),nt,nt,nt,2.0,nt,nt
COc1ccc(-c2n[nH]c(C(F)(F)F)c2-c2cc3ccccc3o2)c(O)c1,-69.3*,-2.5%,-1.0%,-0.4,-7.5,-23.7%
CN(C)CCCOC1(Cc2ccccc2)CCCCCC1,-7.3,nt,nt,nt,nt,nt
CN1C(=O)C2(OCC(COc3ccc(Cl)cc3)O2)c2ccccc21 (stereo not given),1.1,4.4%,-0.3%,-2.2,-3.8,35.5µM*
COC(=O)c1ccc(/C=C/C(=O)OCC(=O)Nc2sccc2C(N)=O)cc1,?,5.1%,nt,nt,7.8,28.2µM*
CN1C(=O)/C(=C\C(=O)c2cccs2)c2ccccc21,-97.6*,34.5%[15.4 µM],1.6%,0.3,-14.0,-1.8%
COCCN1C(=O)c2[nH]nc(-c3ccccc3O)c2C1c1ccc(Cl)c(Cl)c1 (stereo not given),-70.0*,nt,-0.1%,nt,nt,nt
COc1cccc(OC(=O)CSc2nnc(-c3ccc4c(c3)OCO4)o2)c1,3.4,nt,-3.8%,nt,nt,nt
CC(C)(C)c1nnc(NC(=O)c2ccc(Cl)nc2)s1,7.2,18.1%,2.4%,-36.3*,-11.0,2.9%
CCCN(CCC)C(=O)c1nn(C)c2c1CSc1ccccc1-2,0.7,nt,0.1%,nt,nt,nt
OC(CNC1CCCc2ccccc21)COc1c(Cl)cccc1Cl (stereo not given),-63.1*,0.0%,-1.2%,0.2,4.7,8.9%
CC(=O)Oc1ccc(C(=O)[C@H]2[C@H]3C(=O)N(c4ccccc4)C(=O)[C@H]3[C@@H]3C=CC=NN32)cc1,nt,-0.1%,2.3%,-41.4*,2.0,2.3%
COc1ccccc1N1CCN(Cc2cc(Br)c(O)c3ncccc23)CC1,-92.0*,27.0%,-1.6%,-16.1,0.5,0.2%
COc1cc(-c2ccc3oc(-c4ccsc4)cc(=O)c3c2)cc(OC)c1OC,nt,-40.3%,nt,nt,-4.0,?
CC(C)(C)C1CCc2c(sc(NC(=O)C3CC=CCC3C(=O)O)c2C#N)C1 (stereo not given),-21.1,-4.2%,1.5%,7.5,3.9,39.8µM*
COC(=O)C(Cc1ccccc1)NC(=O)c1cc(=O)[nH]c2ccccc12 (stereo not given),3.7,-14.1%[15.4 µM],0.3%,4.2,10.0,nt
Cc1nnc(N/N=C/c2cc([N+](=O)[O-])c(N3CCC(C)CC3)cc2N2CCC(C)CC2)n1N,44.1,-39.1%,0.3%,-44.6*,5.9,-2.8%
Cc1nn(C)c2c1c(-c1ccccc1)cc(=O)n2CC(=O)NC(C)c1ccccc1 (stereo not given),-20.4,nt,0.5%,nt,nt,nt
Cc1ccc2c3c(cccc13)-c1ccccc1C2=O,3.1,-5.4%[15.4 µM],1.1%,-4.7,0.1,-15.7%
Cc1cccc(-n2c(-c3csc(C)c3)n[nH]c2=S)c1,-66.4*,8.0%,4.1%,-2.2,-7.0,-33.3%
c1ccc2c(c1)OC(CCCN1CCCCC1)c1ccccc1S2 (stereo not given),?,-6.0%,1.8%,0.4,-10.6,21.1%
CCc1sc(C(=O)Nc2ccc3c(c2)OCO3)cc1C,-62.9*,-8.6%[15.4 µM],nt,nt,-3.1,-4.3%
